# PubChem BioAssay AID504465 (National Center for Advancing Translational Sciences (NCATS), 2011)
# Hit rate of the full screen: of about 2,100 compounds, about 210 (10%) were called active. Inconclusive results (about 53%) are left out. Calls come from the whole dose curve; as a rule, active = well fitted inhibition curve with a large enough effect; inconclusive = small, poorly fitted or top-dose-only effect, or effect the other way; inactive = no such curve, though single readings can be large or run the other way. This is one part of the list. Where a call stands in place of a potency, no number is given.
# Assay: IN Cell qHTS Assay for Inhibitors of the mTORC1 Signaling Pathway in MEF (Tsc2-/-, p53-/-) Cells: Sytravon; note: nearly all actives have a fitted effect of over 60% in size
# Details: phospho-rpS6 immunofluorescence, 24 h; series mostly up to 38.3 µM
# How it was run: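 Tsc2-/-, p53-/- MEFs (empty-vector) treated with compound 24 h at 37 degree Celsius, then fixed and stained for phospho-rpS6 Ser235/236 (Alexa-488) plus Hoechst. Reported as % positive cells, thresholds set against 7.5 nM rapamycin and DMSO wells.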
# Potency is the fitted concentration of half-maximal effect.
row,Compound,Potency
1,Cc1cccc(-c2noc(CNC(=O)c3ccc(C)cc3C)n2)c1,inactive
2,COc1ccccc1CNC(=O)CCCn1c(=O)c2ccccc2n(Cc2ccc(F)cc2)c1=O,inactive
3,CCOC(=O)c1c(-c2ccccc2)oc2ccc(N(C(C)=O)S(=O)(=O)c3ccc(CC)cc3)cc12,inactive
4,O=C(NCC1CCN(Cc2ccccc2Cl)CC1)c1cc2ccc3cccnc3c2[nH]1,inactive
5,Cc1ccc(NC(=O)/C=C\C(=O)N(c2ccc(C(C)C)cc2)C(C(=O)NCc2ccco2)c2ccc(F)cc2)cc1 (stereo unspecified),inactive
6,Cc1ccc(NC(=O)CSc2nc(-c3cccs3)cc(C(F)(F)F)n2)cc1C,inactive
7,CCc1ccc(Oc2nc3c(C)cccn3c(=O)c2/C=C(\C#N)c2nc3ccccc3[nH]2)cc1,inactive
8,Cc1ccc(CNc2nc3c(c(=O)n(C)c(=O)n3C)n2Cc2ccc(Cl)cc2)cc1,inactive
9,CC(=O)Nc1c(C(=O)Nc2ccccc2F)oc2ccccc12,inactive
10,CCOc1ccc(Nc2nc(-c3cccc(Cl)c3)c3c(n2)-c2ccccc2OC3)cc1,2.07 µM (active)
11,Cc1cn2c(=O)cc(COC(=O)c3ccc(NC(=O)COc4ccccc4C)cc3)nc2s1,inactive
12,Cc1ccc(C(=O)c2cn(CC(=O)NCc3ccccc3Cl)c3nc(C)ccc3c2=O)cc1,inactive
13,CCCN1C(=O)c2[nH]nc(-c3ccccc3O)c2C1c1ccc(OCc2ccccc2)c(OC)c1 (stereo unspecified),inactive
14,CSc1cccc(Nc2cc(C(=O)NCCCN(Cc3ccccc3)C(C)C)c3ccccc3n2)c1,inactive
15,Cc1ccc(-n2c(=O)c3ccc(C(=O)NCc4ccco4)cc3n(Cc3ccc(Cl)cc3)c2=O)cc1,16.5 µM (active)
16,Cc1ccc(Nc2cc(C)nc3nc(Cc4ccc(Cl)cc4)nn23)cc1,inactive
17,O=C(Cn1c(=O)c2cccn2c2ccc(F)cc21)NCc1cccc(Cl)c1,inactive
18,Cc1ccc(NC(=O)c2c(C)oc3ccc(O)c(CN(C)Cc4ccccc4)c23)c(C)c1,inactive
19,Cc1ccc(OCC(=O)NCC2(N3CCN(C)CC3)CCCCC2)cc1C,inactive
20,CCC(C)S(=O)(=O)c1oc(-c2cccs2)nc1S(=O)(=O)c1ccccc1 (stereo unspecified),1.47 µM (active)
21,CCc1nnc(NC(=O)c2nc(S(=O)(=O)Cc3ccc(C)cc3)ncc2Cl)s1,20.7 µM (active)
